Measured values: PubChem BioAssay AID521 (Sanford-Burnham Center for Chemical Genomics, 2006)
Values joined by “and” are separate entries in the source; they are usually repeats but may differ in a detail not shown here. Equal values may be shown once. Screen size: about 110,000 compounds; about 730 (0.66%) were called active. Cut-off read from the data, not from the text of the source: active = inhibition above about 50%; inconclusive = no clear call, values can overlap the other calls; inactive = below that. The entries come from a sample that favours actives as a whole.

The molecules below were run against Tyrosine-protein phosphatase non-receptor type 7 (Homo sapiens) (UniProt P35236) (assay: HePTP tyrosine phosphatase activity blockers – biochemical, absorbance, leukemia target, primary screen (AID 521;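 note: plate controls were vehicle for no effect and reference inhibitor for full effect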)). Conditions: recombinant HePTP phosphatase activity, OD absorbance; at 20 µM; active compounds read high.
Tyrosine-protein phosphatase non-receptor type 7 (Homo sapiens), sequence (P35236 whole entry, looked up): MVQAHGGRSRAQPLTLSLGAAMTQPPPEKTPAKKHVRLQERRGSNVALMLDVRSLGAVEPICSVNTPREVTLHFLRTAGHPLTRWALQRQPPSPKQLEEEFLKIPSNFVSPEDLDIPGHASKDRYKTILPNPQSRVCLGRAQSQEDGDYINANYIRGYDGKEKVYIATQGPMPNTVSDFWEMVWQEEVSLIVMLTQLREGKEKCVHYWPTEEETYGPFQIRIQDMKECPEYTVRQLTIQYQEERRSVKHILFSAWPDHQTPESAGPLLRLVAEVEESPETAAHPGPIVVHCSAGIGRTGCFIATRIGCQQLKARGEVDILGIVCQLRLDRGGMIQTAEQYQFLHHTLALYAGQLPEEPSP

SMILES	inhibition
O=[N+]([O-])c1ccc(C2SCCN2S(=O)(=O)c2ccc3ccccc3c2)cc1 (stereo not given)	6.4% (inactive)
Cc1ccc(S(=O)(=O)N(CC(O)CN(C)C)c2cccc3ccccc23)cc1 (stereo not given)	104% (active)
Cc1ccc(-c2cc(C(=O)N3CCCCCC3)c3ccccc3n2)o1	78.1% (active)
O=C(COc1cc2oc(=O)c3c(c2cc1Cl)CCCC3)OCc1ccccc1	7% (inactive)
Cc1ccc(C(=O)N/C(=C\c2sccc2C)C(=O)NCC(C)C)cc1	8.2% (inactive)
Cc1ccc(/C=N/NC(=O)C2CC(=O)N(c3ccc(Cl)cc3)C2)cc1 (stereo not given)	4.9% (inactive)
Nc1nonc1C(=O)N=Nc1c(O)[nH]c2ccccc12	-0.8% (inactive)
COc1ccc(C(=O)Nc2ccccc2C(=O)NCc2ccco2)cc1	4.8% (inactive)
CCCCOc1ccc(C(=O)NCc2ccco2)cc1	6% (inactive)
O=C(Nc1ccc(N2CCOCC2)cc1)c1ccc2c(c1)OCO2	-5.6% (inactive)
COc1ccc2nc(C)c(CCC(C)=O)c(Cl)c2c1	6.4% (inactive)
CCOc1ccccc1NC(=O)c1c(NC(=O)c2ccco2)sc2c1CCC(C)C2 (stereo not given)	4.6% (inactive)
ONC(=Nc1ccc2c(c1)OCO2)C(=Nc1ccc2c(c1)OCO2)NO	-7.5% (inactive)
O=C(c1ccc2c(c1)OCO2)N1CCOCC1	104% (active)
CSc1ccc(-c2c(C#N)c(N)nc3c2c(C)nn3-c2ccccc2)cc1	2.8% (inactive)
Cc1cc(Cl)ccc1OCC(=O)O/N=C(\N)c1ccncc1	-14.4% (inactive)
O=c1oc2c3c4c(cc2cc1CCO)CCCN4CCC3	11.1% (inactive)
Cc1ccc(C(=O)Nc2ccccc2C(=O)NC2CCCCCC2)cc1	2.4% (inactive)
CC(C)(O)C#Cc1ccc(C2C3=C(CC(C)(C)CC3=O)OC3=C2C(=O)CC(C)(C)C3)cc1	1.5% (inactive)
CCCOC(=O)Nc1sc2c(c1C(=O)OCC)CCC2	-6.2% (inactive)

SMILES	inhibition
CCOc1ccc(C(=O)Nc2ccc(O)c(-c3nc4ccccc4o3)c2)cc1[N+](=O)[O-]	7.1% (inactive)
Cc1cc2oc(=O)cc(C)c2cc1NC(=O)c1ccccc1	-31.1% (inactive)
CCOC(=O)c1c(NC(=O)C2CC2c2ccccc2)sc2c1CCC2 (stereo not given)	77.8% (active)
CCOc1cc(C(=O)Nc2cccc(F)c2)cc(OCC)c1OCC	104% (active)
CCCOc1ccccc1N/C(=N/S(=O)(=O)c1ccc(C)cc1)Nc1nc(C)cc(C)n1	-1.6% (inactive)
Cc1ccc(-c2cc(C(=O)NCc3ccccc3)c3ccccc3n2)o1	53.4% (active)
Cc1ccc(N2NC(=O)/C(=C/c3ccc4c(c3)OCO4)C2=O)cc1Cl	66.6% (active)
COc1ccccc1C(=O)NC(NC(=O)c1ccccc1OC)c1ccc(Br)cc1	7.8% (inactive)
CCOc1cc(/C=N/NC(=O)c2cc(C)[nH]n2)ccc1Oc1ccc([N+](=O)[O-])cc1[N+](=O)[O-]	6.3% (inactive)
CN1CN=C2SC3(COC(c4cccc(Br)c4)OC3)C(=O)N2C1 (stereo not given)	-17.5% (inactive)
N#Cc1c(N)nc2cc(N)ccc2c1-c1ccc(O)cc1	104% (active)
Cc1ccc(C)c(-c2cc(C(=O)NN)c3ccccc3n2)c1	5% (inactive)
CCOc1cc(/C=N/NC(=O)CC2C(=O)NN=C2C)ccc1O (stereo not given)	-5.5% (inactive)
O=C(N=Nc1c(O)[nH]c2ccc([N+](=O)[O-])cc12)c1cccc(Br)c1	56.4% (active)
CCCCOC(=O)Nc1nnc(-c2ccco2)s1	-8.6% (inactive)
CC(=O)c1ccc(NS(=O)(=O)c2ccccc2[N+](=O)[O-])cc1	3% (inactive)
O=C(CCCN1C(=O)/C(=C/c2ccccc2)SC1=S)Nc1ccccc1C(=O)O	10.4% (inactive)
Cc1ccc(N(Cc2ccc(C(=O)N3CCCCC3)cc2)S(C)(=O)=O)cc1C	13.9% (inactive)
CC1CCOP(=O)(C(Nc2ccc([N+](=O)[O-])cc2)c2ccc(Br)cc2)O1 (stereo not given)	-6% (inactive)
Cc1[nH]n(-c2ccccc2)c(=O)c1/C=N/N(C)C	-5.9% (inactive)

SMILES	inhibition
CCOc1ccc(C(=O)Nc2ccc(I)cc2Cl)cc1[N+](=O)[O-]	3.7% (inactive)
CC(C)(C)CC(C)(C)NC(=O)CSc1nc2ccccc2s1	5.4% (inactive)
O=C(O)C1C2C=CC(O2)C1C(=O)Nc1nccs1 (stereo not given)	104% (active)
COc1ccc(/C=C2\C(=O)NC(=S)N(c3ccc(Br)cc3)C2=O)cc1	8.6% (inactive)
O=C(Nc1cccc(Br)c1)C(=O)NC1CCCC1	-7.9% (inactive)
COc1ccc(/C=C2/SC(=S)NC2=O)cc1I	7.7% (inactive)
O=[N+]([O-])c1ccc(C=NC23CN4CN(CN(C4)C2)C3)s1	4.4% (inactive)
COc1cccc(C(=O)N2N=C(c3ccc(F)cc3)CC2(O)C(F)(F)F)c1 (stereo not given)	4.2% (inactive)
Cc1ccc(-c2csc(NC(=O)c3ccc(Cl)cc3)n2)cc1	7% (inactive)
COc1ccc(NC(=O)c2cccc(N3C(=O)c4ccc(C(=O)Nc5ccc(OC)cc5)cc4C3=O)c2)cc1	-8.7% (inactive)
NC(=S)N/N=C(/Cc1ccccc1)c1ccc(-c2ccccc2)cc1	6.5% (inactive)
O=C(Nc1ccc(OC(F)(F)F)cc1)c1cnn2c(C(F)(F)F)cc(-c3ccco3)nc12	0.1% (inactive)
O=C(Cc1ccc(Cl)cc1)Nc1ccc(Cl)cc1C(=O)O	1.2% (inactive)
O=c1[nH]c2ccc(Br)cc2c(-c2ccccc2)c1C1=NNC(c2ccc([N+](=O)[O-])cc2)C1 (stereo not given)	7.3% (inactive)
CCOc1cc(C(=O)Nc2ncccn2)cc(OCC)c1OCC	-0.3% (inactive) and 8.9% (inactive)
COc1ccc(NCN2C(=O)CSC2=O)cc1Cl	5.1% (inactive)
Cc1oc2ccc(OCC(=O)c3ccccc3)cc2c1C(=O)O	6.3% (inactive)
COc1ccc(CCNC(=O)COc2ccc(Br)cc2)cc1OC	-20% (inactive)
O=C1C=CC2=C3Oc4c(ccc5cc(O)ccc45)C(c4ccccc4C(=O)O)C3C=CC2=C1 (stereo not given)	103% (active)
CCCCOc1c([N+](=O)[O-])cc([N+](=O)[O-])c2nsnc12	10.8% (inactive)
